USP17 inh – inhibitors of human USP17 deubiquitinase; AID 1645855, 2021; 47,000 compounds, 6.5% hits; Ubiquitin carboxyl-terminal hydrolase 17-like protein 5 (Homo sapiens), A8MUK1; purified USP17, Ub-rhodamine cleavage fluorescence, 3 h; inhibition, % at 50 µM
USP28 inh – inhibitors of human USP28 deubiquitinase. Ubiquitin carboxyl-terminal hydrolase 28 (Homo sapiens), Q96RU2. purified USP28, Ub-rhodamine cleavage fluorescence, 30 min. inhibition, % at 25 µM. 47,000 compounds, 3% hits
OTUD3 block – inhibitors of human OTUD3 deubiquitinase. 47,000 compounds, 0.7% hits. purified OTUD3, Ub-rhodamine fluorescence, 2 h. inhibition, % at 25 µM. AID 1645858, 2021. OTU domain-containing protein 3 (Homo sapiens), Q5T2D3
USP30 inh – inhibitors of human USP30 deubiquitinase | inhibition, % at 25 µM | AID 1645860, 2021 | purified USP30, Ub-rhodamine cleavage fluorescence | 47,000 compounds, 5.3% hits | Ubiquitin carboxyl-terminal hydrolase 30 (Homo sapiens), Q70CQ3
Target sequence (Q70CQ3 whole entry, looked up): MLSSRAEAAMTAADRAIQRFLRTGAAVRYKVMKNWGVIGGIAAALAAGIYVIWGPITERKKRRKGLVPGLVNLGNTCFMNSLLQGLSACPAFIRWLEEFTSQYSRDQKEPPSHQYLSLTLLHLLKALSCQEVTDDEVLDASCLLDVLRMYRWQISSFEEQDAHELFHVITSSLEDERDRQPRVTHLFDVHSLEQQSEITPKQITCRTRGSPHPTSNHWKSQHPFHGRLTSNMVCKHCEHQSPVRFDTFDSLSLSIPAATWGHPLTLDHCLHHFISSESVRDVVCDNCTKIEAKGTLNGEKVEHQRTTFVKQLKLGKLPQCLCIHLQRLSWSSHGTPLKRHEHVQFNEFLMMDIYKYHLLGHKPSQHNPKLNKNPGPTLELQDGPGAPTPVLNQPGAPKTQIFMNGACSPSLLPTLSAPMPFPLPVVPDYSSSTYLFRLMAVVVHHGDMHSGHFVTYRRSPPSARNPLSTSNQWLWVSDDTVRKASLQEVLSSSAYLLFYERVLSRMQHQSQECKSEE
Each line names hits and unclear results; the compound was inactive in the other large screens. Shown are actives, neighbours in structure and some others; about 11% of the full set was active somewhere. No stated cut-off is given here; in the data, active means inhibition above about 30%; inactive means the rest.

O=C(c1cnco1)N1CCCCC1c1ncc(Cc2ccc(Cl)cc2)o1 (configuration not stated)	none
COc1ccc(C(=O)Nc2cc(-c3ccccn3)no2)c(OC)c1	USP17 inh 32.8
Cc1cc(C)c2cc(CN(C(=O)Nc3ccc(F)cc3)C3CCCC3)c(=O)[nH]c2c1	none
Cc1ccc2nc(-c3cccc(-c4nc5ccc(C)cc5[nH]4)n3)[nH]c2c1	USP17 inh 54
O=C(O)CCCCc1cc(O)cc(O)c1	none
COc1ccc(CNc2nn3c(-c4ccncc4)cnc3s2)cc1	USP17 inh 34, USP28 inh 70, USP30 inh 86
Cc1ccc(NC(=O)c2nnc(C3CCCN3C(=O)C(C)C)s2)cc1 (configuration not stated)	none
Cc1ccc(OCc2nc(CC(=O)Nc3cccc(F)c3)cs2)cc1	none
O=C(CSc1ccc2nnc(CCNS(=O)(=O)c3ccccc3)n2n1)N1CCCc2ccccc21	none
CN(CCCNC(=O)c1cccc2c1SCCC2=O)c1ccccc1	USP17 inh 53.9
Nc1nc(/C=C/c2ccc(Br)cc2)nc(-c2ccccc2O)n1	none
Cc1ccc(N2CCCS2(=O)=O)cc1NC(=O)COc1ccccc1F	USP30 inh 34.3
COc1ccc(N2CCn3c(SCC(=O)Nc4cc(C)cc(C)c4)nnc32)cc1	USP30 inh 34.7 (no result: USP17 inh)
Cc1sc2nc(-c3cccnc3)nc(NCCCN3CCOCC3)c2c1C	USP17 inh 33.1
O=C(Nc1cccc(N2CCn3c(nc4ccccc43)C2)c1)c1cccc(Br)c1	USP17 inh 30.2 (no result: USP28 inh, USP30 inh)
Cc1cccc(-n2c(Cc3cc(=O)[nH]c(=O)[nH]3)nnc2SCC(=O)NCc2ccccc2Cl)c1	USP30 inh 31
O=C(c1ccc2c(c1)N(Cc1ccccc1F)C(=O)c1ccccc1S2)N1CCC2(CC1)OCCO2	none
Cc1ccc(Cl)cc1NC(=O)c1c(N2CCCC2=O)c2cc(F)ccc2n1C	none
Cc1cccc(NC(=O)Nc2ccc(C)c(C)c2)c1	USP30 inh 31
Cc1cccc(-c2nc(-c3ccc4c(c3)nnn4CCC(=O)N3CCOCC3)no2)c1	none
O=C(Nc1ccccc1)N1CCCC2(CCCN2Cc2ccccc2F)C1 (configuration not stated)	USP30 inh 32
Cc1nn(-c2ccccc2)c2c1c(C)c(CCC(=O)NCc1ccc(F)cc1)c(=O)n2C	USP17 inh 37
COc1ccc(C(=O)Nc2sc3c(c2C(=O)NCc2cccnc2)CCCC3)cc1	USP17 inh 66, OTUD3 block 40
CC1=C(C(=O)c2ccc(Cl)cc2)C(c2ccc(C(C)C)cc2)NC(=O)N1 (configuration not stated)	USP17 inh 32
COc1cccc(NC(=O)c2cccc3cn[nH]c23)c1	none
Cc1ccc(Cl)cc1N1CCN(C(=O)CN2Cc3ccccc3C2=O)CC1	USP28 inh 46.6
Clc1ccc(-c2noc(-c3cnccn3)n2)cc1	USP30 inh 30.6
COc1c(C)cnc2c1c(=O)n(CC(=O)NCc1ccc3c(c1)OCO3)c(=O)n2C	USP30 inh 36.0
O=C(CCc1ccccc1)N1CCN(c2cc(-c3cccnc3)[nH]n2)CC1	USP30 inh 30.0
Nc1c(S(=O)(=O)c2ccccc2)c2nc3ccccc3nc2n1CCNC(=O)C1CC1	none
CN(C=C1NC(=O)c2ccccc2N1)CC(=O)Nc1ccccc1C(=O)Nc1ccccc1	none
CCOc1ccccc1C(=O)Nc1cc(N2CCCS2(=O)=O)ccc1C	USP28 inh 32.2
CC1(C)Oc2ccc(C(=O)N3CCC([C@@H]4NC(=O)N[C@H]5OCCC[C@H]54)CC3)cc2NC1=O	USP30 inh 31.8
CCc1nccn1-c1cccc(C2CCN(C(=O)c3ccn[nH]3)CC2)n1	none
COc1ccc(CNC(=O)CCc2nc3sc4c(c3c(=O)[nH]2)CCCCC4)cc1	USP17 inh 51
Cc1ccccc1Cn1cc(NS(=O)(=O)c2c(C)n[nH]c2C)cn1	none (no result: USP28 inh, USP30 inh)
Cc1cc(C)n(C(C)CC(=O)N2CCN(c3ccc(Cl)cc3)CC2)n1 (configuration not stated)	none
Cc1ccc(Cn2nnc(-c3ccccc3Cl)n2)cc1	USP28 inh 64.3
COc1ccc(C)cc1NC(=O)COC(=O)CCCc1c[nH]c2ccccc12	none

Screening data from PubChem.
